Test results taken from PubChem BioAssay AID624262 (National Center for Advancing Translational Sciences (NCATS), 2012).
This is one part of the list. Records with an inconclusive call do not appear. Values without a mark were called inactive. The call rests on the fitted dose curve; in most records, active means well fitted curve in the direction sought with a large enough effect; inconclusive means small, poorly fitted or top-dose-only effect, or another doubt; inactive means no such curve, though single readings can be large or run the other way.

Test: qHTS for Inhibitors of Glutaminase (GLS): Hit Confirmation in HRP Counterscreen
Settings: HRP/glutamate oxidase coupled Amplex Red fluorescence counterscreen; series mostly up to 46.1 µM; activity change, negative = inhibition: at the top concentration
Excerpt: Glutaminase (GLS) catalyzes the hydrolysis of glutamine into glutamate and ammonia. It plays a critical role in glutaminolysis, which is an important energy source for proliferating cells. It was shown that c-Myc, an oncogenic transcription factor known to regulate microRNAs and to stimulate cell proliferation, increases glutamine metabolism by stimulating the expression of GLS via direct suppression of miR23a and miR23b. […] GLS is also thought to play a pathogenic role on HAD using a human HIV-1 infected macrophage system. […] GLS inhibition limits glutamate release and provides neuroprotection against HIV-1 infected macrophages. […] The overall goal of this project is to identify small molecule inhibitors of GLS through quantitative high throughput screening (qHTS) of the MLSMR. A validated potent and selective inhibitor can be used as a tool molecule to further study the pharmacology of its target as well as explore its potential therapeutic application in cancer and inflammatory neurological disorders, such as HIV1-associated dementia (HAD) and multiple sclerosis. […]
3 uL of buffer are dispensed into black 1536-well plates and then 23 nL of compounds are transferred into the wells using a pin tool. […] The plate is quickly centrifuged before an initial read on the ViewLux is obtained. After a 30 min incubation at RT the plate is once again read on the ViewLux.

| Structure (SMILES) | activity change, negative = inhibition |
| --- | --- |
| COc1cc(OC)c(S(=O)(=O)Nc2ccccc2C(=O)O)cc1S(=O)(=O)Nc1ccccc1C(=O)O | -3.19% |
| CCN1C(=O)c2cccc3c(S(=O)(=O)Nc4ccccc4O)ccc1c23 | -2.22% |
